The record followed here is PubChem BioAssay (NCATS).

Several values for one entry are separate records, joined by “and”; a condition that tells them apart may be missing. Equal entries are not always repeated. Results filed as inconclusive are left out. Activity calls are given as the source filed them. Calls come from the whole dose curve; as a rule, active = well fitted curve in the direction sought with a large enough effect; inconclusive = small, poorly fitted or top-dose-only effect, or another doubt; inactive = no such curve, though single readings can be large; an effect the other way counts as inactive or inconclusive.

The nature of experiment [1]: qHTS of pediatric cancer cell lines to identify multiple opportunities for drug repurposing: Confirmatory screen for BT-37 cells (AID 1347117). Note: nearly all actives have a fitted effect of over 55% in size. Note: potency is the fitted concentration of half-maximal effect. A digest of the protocol:
(§1)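 Cells (500-1,000/well) rested 5 h, then received compounds for 48 h; metabolically active cells were measured by CellTiter-Glo luminescence. Final concentrations spanned up to 46 µM (MIPE, 11-point) or 0.59 nM-46 µM (NPC, 8-point) in primary screens, 11-point in follow-ups.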
A general note: qHTS replaces the single test concentration by a dilution series.

The nature of experiment [2]: qHTS of pediatric cancer cell lines to identify multiple opportunities for drug repurposing: Confirmatory screen for TC32 cells (AID 1347118).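 Note: cells exposed to compound for 48 h before the read; nearly all actives have a fitted effect of over 65% in size.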 Note: potency is the fitted concentration of half-maximal effect. A digest of the protocol: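 Luminescent ATP read-out (CellTiter-Glo) of metabolically active TC32 cells after 48 h exposure. Concentration-response curves came from 11-point (MIPE, 0.78 nM–46 µM) or 8-point (NPC, 0.59 nM–46 µM) primary titrations; follow-up used 11 points.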

Experiment [3] in a line: qHTS of pediatric cancer cell lines to identify multiple opportunities for drug repurposing: Confirmatory screen for control Hh wild type fibroblast cells (AID 1347121). Note: nearly all actives have a fitted effect of over 70% in size. A digest of the protocol:
as §1

The nature of experiment [4]: qHTS of pediatric cancer cell lines to identify multiple opportunities for drug repurposing: Confirmatory screen for U-2 OS cells (AID 1347122). Note: nearly all actives have a fitted effect of over 65% in size. Note: potency is the fitted concentration of half-maximal effect. A digest of the protocol: as §1
The nature of experiment [5]: qHTS of pediatric cancer cell lines to identify multiple opportunities for drug repurposing: Confirmatory screen for RD cells (AID 1347124).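 Note: cells exposed to compound for 48 h before viability readout; nearly all actives have a fitted effect of over 65% in size.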 Note: potency is the fitted concentration of half-maximal effect. The essentials: as §1
Experiment [6] is described as follows: qHTS of pediatric cancer cell lines to identify multiple opportunities for drug repurposing: Confirmatory screen for Rh18 cells (AID 1347125). Note: nearly all actives have a fitted effect of over 55% in size. Note: potency is the fitted concentration of half-maximal effect. The essentials:
as §1

A short description of experiment [7]: qHTS of pediatric cancer cell lines to identify multiple opportunities for drug repurposing: Confirmatory screen for Rh30 cells (AID 1347126). Note: nearly all actives have a fitted effect of over 55% in size. Note: potency is the fitted concentration of half-maximal effect. A digest of the protocol:
as §1

Experiment [8] is described as follows: qHTS of pediatric cancer cell lines to identify multiple opportunities for drug repurposing: Confirmatory screen for SK-N-SH cells (AID 1347129).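 Note: cells exposed to compound for 48 h before viability read; nearly all actives have a fitted effect of over 60% in size.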 Note: potency is the fitted concentration of half-maximal effect. The essentials:
as §1

The subject of experiment [9] is Zika virus NS2B-NS3 protease. As to the kind of experiment: Primary screen GU AMC qHTS for Zika virus inhibitors (AID 1347154). Note: nearly all actives have a fitted effect of over 70% in size. A digest of the protocol:
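Fluorogenic AMC-substrate cleavage by noncovalent NS2B-NS3 protease complex (25 nM, pH 8.0 Tris buffer with Tween 20) followed for 15 minutes at room temperature (~20% conversion). Percent inhibition from ex340/em450 signal change, fitted by 4-parameter Hill equation.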

A short description of experiment [10]: qHTS of pediatric cancer cell lines to identify multiple opportunities for drug repurposing: Confirmatory screen for SJ-GBM2 cells (AID 1347116). Note: nearly all actives have a fitted effect of over 60% in size. Note: potency is the fitted concentration of half-maximal effect. The essentials:
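Viability measured as metabolically active cells via CellTiter-Glo luminescence following 48 hours of compound exposure, 11-point dilutions in confirmatory testing. 500-1,000 cells/well plated 5 hours before dosing; controls were DMSO and 2.3 µM bortezomib.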

Experiment [11] can be described thus: qHTS of pediatric cancer cell lines to identify multiple opportunities for drug repurposing: Confirmatory screen for OHS-50 cells (AID 1347128).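 Note: compound exposure lasted 48 h at 37 degrees C; nearly all actives have a fitted effect of over 55% in size.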 Note: potency is the fitted concentration of half-maximal effect. The essentials:
as §1

The target in experiment [12] is Furin (Homo sapiens) (UniProt P09958). Put plainly: Furin counterscreen qHTS for Zika virus inhibitors (AID 1347149).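 Note: purified recombinant full-length human furin enzyme at 5 nM; fluorescence gain from furin cutting a BOC-RVRR-AMC peptide substrate over 15 min; top concentration of the series differs between compounds; nearly all actives have a fitted effect of over 70% in size.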 The essentials:
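Counterscreen measures cleavage of 2 microM BOC-RVRR-AMC, below its ~15 microM Km, by 5 nM full-length human furin at pH 7.0 after a 15-min compound preincubation. Inhibition derives from the 15-min fluorescence increase at 37C.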

In experiment [13] the test system is Zika virus NS2B-NS3 protease (unlinked). As to the kind of experiment: Optimization of GU AMC qHTS for Zika virus inhibitors: Unlinked NS2B-NS3 protease assay (AID 1347151). Note: series mostly up to about 52 µM; nearly all actives have a fitted effect of over 80% in size. A digest of the protocol: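 Fluorescence read-out (340 nm ex / 450 nm em) of AMC peptide cleavage, taken immediately and after 15 min at room temperature (~20% conversion). Enzyme was the unlinked NS2B–NS3 complex at 25 nM in Tris pH 8.0 buffer.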

For experiment [14], the system named is Zika virus NS2B-NS3 protease (unlinked complex). As to the kind of experiment: Primary screen GU Rhodamine qHTS for Zika virus inhibitors: Unlinked NS2B-NS3 protease assay (AID 1347159). Note: nearly all actives have a fitted effect of over 60% in size. A digest of the protocol:
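Percent inhibition came from the 15-min rise in Rhodamine110 fluorescence (1.5 microM substrate, ~15% conversion), normalized to no-inhibitor and no-enzyme wells and Hill-fitted. Unlinked protease, 25 nM, pH 8.0 Tris buffer; compounds up to 114 microM, 15-min preincubation.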

The subject of experiment [15] is Zika virus NS2B-NS3 protease (linked construct). As to the kind of experiment: Primary screen NINDS Rhodamine qHTS for Zika virus inhibitors (AID 1347160). Note: nearly all actives have a fitted effect of over 55% in size. The note with it: outcome: dose series up to 57.1 µM unless noted. A digest of the protocol: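 Rhodamine110-peptide cleavage (1.5 µM substrate) by 25 nM linked NS2B-NS3 enzyme at pH 8.0 (Tris, Tween 20), after 15 min RT preincubation with compounds; 15-min fluorescence change normalized to controls and Hill-fitted.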

Sequence of Furin (Homo sapiens) (P09958 whole entry, looked up): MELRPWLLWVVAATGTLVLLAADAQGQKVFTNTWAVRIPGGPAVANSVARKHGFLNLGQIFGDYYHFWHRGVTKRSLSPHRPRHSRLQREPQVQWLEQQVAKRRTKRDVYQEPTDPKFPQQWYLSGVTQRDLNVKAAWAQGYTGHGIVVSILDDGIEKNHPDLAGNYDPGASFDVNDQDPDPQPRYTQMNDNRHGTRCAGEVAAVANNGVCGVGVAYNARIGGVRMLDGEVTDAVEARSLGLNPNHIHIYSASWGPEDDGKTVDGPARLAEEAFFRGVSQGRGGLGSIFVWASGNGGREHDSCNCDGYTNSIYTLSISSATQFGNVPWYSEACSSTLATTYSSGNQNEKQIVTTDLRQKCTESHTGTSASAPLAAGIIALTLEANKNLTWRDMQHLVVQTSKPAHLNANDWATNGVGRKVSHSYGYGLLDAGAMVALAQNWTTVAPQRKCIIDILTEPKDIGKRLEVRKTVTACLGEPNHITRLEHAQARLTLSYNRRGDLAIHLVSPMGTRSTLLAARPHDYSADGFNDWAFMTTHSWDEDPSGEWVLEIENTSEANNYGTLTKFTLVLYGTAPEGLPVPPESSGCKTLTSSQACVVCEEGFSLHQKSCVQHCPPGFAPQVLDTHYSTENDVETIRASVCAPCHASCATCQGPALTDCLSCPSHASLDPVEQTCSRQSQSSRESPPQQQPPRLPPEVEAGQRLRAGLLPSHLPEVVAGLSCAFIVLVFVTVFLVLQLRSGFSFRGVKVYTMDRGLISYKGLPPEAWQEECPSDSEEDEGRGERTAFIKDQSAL

As for `COc1cc([C@@H]2c3cc4c(cc3[C@H](O)[C@H]3COC(=O)[C@H]23)OCO4)cc(OC)c1OC`, the Potency is 52.2 nM (active) in [1], 73.7 nM (active) in experiment [2], 73.7 nM (active) in experiment [4] and 41.4 nM (active) in [5]. Besides, the Potency result in [3], in experiment [6], in experiment [7], in [8] and in experiment [9] was “inactive” each time.
`COc1ccc(C(=O)CC(=O)c2ccc(C(C)(C)C)cc2)cc1`: the Potency result in experiment [10], in [3], in [4], in experiment [5], in experiment [6] and in experiment [7] was “inactive” in each case. Moreover, the Potency entry in [11], in experiment [8] and in [9] was “inactive” each time.
For the compound `Nc1nc(=S)c2[nH]cnc2[nH]1`, the Potency is 5.22 µM (active) in [10]; 3.29 µM (active) and 2.93 µM (active) in [1]; 1.17 µM (active) and 737 nM (active) in experiment [2]; 1.04 µM (active) and 928 nM (active) in experiment [4]; 13.1 µM (active) in [6]; 928 nM (active) and 414 nM (active) in experiment [11]. For the same compound, the Potency in experiment [8] is 4.18 µM (active) and 3.72 µM (active). Further, the Potency result in experiment [3], in [12], in experiment [13] and in [9] was “inactive” in each case.
In the case of `CNNCc1ccc(C(=O)NC(C)C)cc1`, the Potency entry in [10], in experiment [1], in experiment [3], in experiment [4], in experiment [5] and in [7] was “inactive” throughout. For the same compound, the Potency entry in experiment [11], in [8] and in experiment [9] was “inactive” throughout.
With `COc1cc2c(Nc3ccc(Br)cc3F)ncnc2cc1OCC1CCN(C)CC1`, the Potency result in experiment [10], in [1], in experiment [2], in experiment [3], in [4] and in experiment [6] was “inactive” throughout. Besides, the Potency entry in [9] and in experiment [14] was “inactive” each time. Also, the Potency in experiment [8] is 16.6 µM (active). Also, in experiment [15], the compound was classed as inactive.
For the compound `CCC(=O)O[C@]1(C(=O)CCl)[C@@H](C)C[C@H]2[C@@H]3CCC4=CC(=O)C=C[C@]4(C)[C@@]3(F)[C@@H](O)C[C@@]21C`, the Potency entry in experiment [10], in experiment [1], in experiment [2], in experiment [3], in experiment [4] and in experiment [5] was “inactive” each time. The Potency result in experiment [6], in [11], in experiment [8] and in experiment [9] was “inactive” each time. The Potency in experiment [7] is 13.1 µM (active).
In the case of `CO[C@@]12[C@H](COC(N)=O)C3=C(C(=O)C(C)=C(N)C3=O)N1C[C@@H]1N[C@@H]12`, the Potency in experiment [10] was 16.5 µM (active); in [1] it was 737 nM (active); in [2] it was 465 nM (active); in experiment [7] it was 9.27 µM (active); in experiment [8], 14.8 µM (active). In [9], the Potency result was “inactive”.
Turning to `COC(=O)Nc1nc2ccc(S(=O)c3ccccc3)cc2[nH]1` (stereo not given), the Potency was 2080 nM (active) in experiment [1]; 1040 nM (active) in experiment [2]; 2930 nM (active) in experiment [4]; 2610 nM (active) in experiment [5]; 2.33 µM (active) in experiment [11]; 2.96 µM (active) in experiment [8]. Besides, the Potency result in experiment [3], in experiment [6], in experiment [7] and in experiment [9] was “inactive” in each case.
